Assay [1] in a line: qHTS assay to identify small molecule antagonists of the estrogen related receptor (ERR) signaling pathway from Tox21 library (AID 1224848). Also: potency is read from the fitted curve at half-maximal effect; nearly all actives have a fitted effect of over 50% in size. Conditions: ERR reporter cell line, luciferase antagonist mode, 18 h; series mostly up to 92.4 µM. In short, it runs like this: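 Luciferase luminescence (ONE-Glo, 30 min room temperature) was the read-out. Cells of the NTP-supplied ERR line, 2,000 per well, were given 6 h at 37 C before compound addition in DMSO and 18 h exposure at 37 C.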
In general terms: In qHTS, concentration-response curves come from the screen itself.

Assay [2] is described as follows: qHTS assay to identify small molecule agonists of the estrogen related receptor (ERR) signaling pathway from Tox21 library (AID 1224849; calls by dose curve; also: % is scaled to controls: 0 for no effect and ±100 for the full control effect; nearly all actives have a fitted effect of over 15% in size). Conditions: ERR reporter cell line, ONE-Glo luciferase, 18 h; at 92.4 µM (top of the series) unless noted. The essentials: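 Reporter cells (ERR, NTP source) treated with Tox21 10K compounds 18 h, 37 C. Readout: ONE-Glo luminescence, 30 min RT.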

A short description of assay [3]: qHTS RealTime-Glo MT Cell Viability Assay in HEK293 cells - 32 hour (AID 1224868). Also: nearly all actives have a fitted effect of over 50% in size. Also: potency is read from the fitted curve at half-maximal effect. The note with it: RealTime-Glo luminescence; series mostly up to 76.8 µM. In short, it runs like this: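 Luminescence generated by NanoLuc from substrate produced by living HEK293 cells served as the viability signal. Each value reflects the reading at its stated time point during continuous 40 h compound exposure at 37 C.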

Assay [4] can be described thus: A CellTox Green Cytotoxicity Assay to monitor cytotoxicity in HEK293 cells - 0 hour (AID 1224869). Also: % is scaled to controls: 0 for no effect and ±100 for the full control effect; nearly all actives have a fitted effect of over 50% in size. The note with it: CellTox Green fluorescence; series mostly up to 76.8 µM. In short, it runs like this:
(§1)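 Homogeneous no-lysis format: HEK293 cell suspension mixed with CellTox Green reagent, seeded, incubated 5 h at 37 C/5% CO2, then dosed by pintool with compound in DMSO.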

Assay [5] is described as follows: qHTS RealTime-Glo MT Cell Viability Assay in HepG2 cells - 40 hour (AID 1224870). Also: nearly all actives have a fitted effect of over 50% in size. Also: potency is read from the fitted curve at half-maximal effect. The note with it: RealTime-Glo luminescence; series mostly up to 76.8 µM. The essentials:
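Real-time viability: cells seeded at 600 per well together with NanoLuc and cell-permeant prosubstrate, compounds added after 5 h incubation. Luminescence tracked at 0, 8, 16, 24, 32 and 40 h of exposure.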

Assay [6] in a line: qHTS RealTime-Glo MT Cell Viability Assay in HepG2 cells - 24 hour (AID 1224867). Also: nearly all actives have a fitted effect of over 50% in size. Also: potency is read from the fitted curve at half-maximal effect. Conditions: RealTime-Glo luminescence; series mostly up to 76.8 µM. In short, it runs like this:
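Tox21 10K library screened in qHTS format on HepG2 cells carrying RealTime-Glo reagents. Compounds were added after a 5 h preincubation, and the luminescent signal from continuous culture was measured repeatedly during 40 h treatment.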

The nature of assay [7]: A CellTox Green Cytotoxicity Assay to monitor cytotoxicity in HEK293 cells - 40 hour (AID 1224871). Also: nearly all actives have a fitted effect of over 45% in size. Also: potency is read from the fitted curve at half-maximal effect. The note with it: CellTox Green fluorescence; series mostly up to 76.8 µM. The essentials:
as §1

Assay [8] can be described thus: qHTS assay to identify small molecule agonists of H2AX - cell viability counter screen (AID 1224847; calls by dose curve; also: nearly all actives have a fitted effect of over 30% in size; also: potency is read from the fitted curve at half-maximal effect). Conditions: CHO-K1 viability, CellTiter-Glo luminescence, 3 h; series mostly up to 70.9 µM. The essentials:
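After overnight plating of 1000 CHO-K1 cells per well, a 15-concentration compound series was applied for 3 hr at 37C. Luminescence from CellTiter-Glo, read following 30 min at room temperature, reflected cell viability.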

Values without a mark were called inactive. Inconclusive results are not listed. Activity calls are given as the source filed them. Unless noted, calls follow the shape of the dose curve; as a rule, active = well fitted curve in the direction sought with a large enough effect in the repeat runs; inconclusive = weak or mixed curves; inactive = no such curve, though single readings can be large; an effect the other way counts as inactive or inconclusive.

The record followed here is PubChem BioAssay (Tox21).

Regarding `Fc1ccc(C(c2ccc(F)cc2)N2CCN(C/C=C/c3ccccc3)CC2)cc1`, the figures for the Potency in assay [1] and in assay [3] were 23.7 µM (active) and 21.3 µM (active), respectively. Besides, the activity change, positive = activation in assay [2] is -51.3% [at 42.5 µM]. The Potency entry in assay [4] and in assay [5] was “inactive” throughout.
Regarding `NNc1nc(-c2ccccc2)cs1`, the activity change, positive = activation in assay [2] is -30.7%. The Potency result in assay [6], in assay [4], in assay [5] and in assay [7] was “inactive” each time.
Regarding `CSc1ccc2c(c1)C(N1CCN(C)CC1)Cc1ccccc1S2` (stereo not given), the Potency in assay [6] is 23.9 µM (active). In addition, the Potency result in assay [4] is “inactive”.
In the case of `Oc1cccc(-c2c3nc(c(-c4cccc(O)c4)c4ccc([nH]4)c(-c4cccc(O)c4)c4nc(c(-c5cccc(O)c5)c5ccc2[nH]5)CC4)C=C3)c1`, the Potency result in assay [4], in assay [5] and in assay [7] was “inactive” each time.
For the compound `OCc1c[nH]c2ccccc12`, the Potency in assay [1] is 13.7 µM (active). Also, the activity change, positive = activation in assay [2] was -39.5%. The Potency result in assay [6], in assay [4] and in assay [5] was “inactive” each time.
As to `Clc1ccc(C(Cn2ccnc2)OCc2ccc(Sc3ccccc3)cc2)c(Cl)c1` (stereo not given), the Potency result in assay [8], in assay [6], in assay [3], in assay [4] and in assay [5] was “inactive” each time.
Take `Cc1[nH]nc2c1N=C(c1ccccc1Cl)c1cc([N+](=O)[O-])ccc1N2`: the Potency in assay [8] is 80 µM (active). Further, the Potency result in assay [6], in assay [4], in assay [5] and in assay [7] was “inactive” each time.
In the case of `CC[C@@]1(O)C(=O)OCc2c1cc1n(c2=O)Cc2c-1nc1ccccc1c2/C=N/OC(C)(C)C`, the Potency is 0.0596 µM (active) in assay [1], 0.0239 µM (active) in assay [3] and 1.07 µM (active) in assay [5]. Moreover, the activity change, positive = activation in assay [2] was -54.3% [at 42.5 µM]. Moreover, the Potency result in assay [4] and in assay [7] was “inactive” each time.
Take `O=[N+]([O-])c1cc([N+](=O)[O-])c2ccc(S(=O)(=O)O)cc2c1O`: the Potency result in assay [8], in assay [6], in assay [3], in assay [5] and in assay [7] was “inactive” throughout.
Take `COc1cc(-c2nc(NC(=O)c3cc4cc(C)cc(C)c4n3CC(=O)O)sc2CCC2CCCCC2)c(OC)cc1Cl`: the Potency in assay [1] is 31.5 µM (active); in assay [6], 40 µM (active); in assay [3], 25.2 µM (active); in assay [5], 40 µM (active). Moreover, the activity change, positive = activation in assay [2] was -61.8%. For the same compound, the Potency entry in assay [4] was “inactive”.
Take `O=C1Cc2cc(CCN3CCN(c4nsc5ccccc45)CC3)c(Cl)cc2N1`: the Potency in assay [1] was 26.6 µM (active); in assay [7], 26.8 µM (active). Also, in assay [2], the activity change, positive = activation was -35.7% [at 42.5 µM]. In addition, the Potency entry in assay [4] and in assay [5] was “inactive” throughout.
Turning to `CCCCCCCC/C=C\CCCCCCCCOCCO`, the Potency is 65.6 µM (active) in assay [8], 3.19 µM (active) in assay [3] and 31.9 µM (active) in assay [7]. Also, the Potency result in assay [4] and in assay [5] was “inactive” each time.
Consider `On1ccccc1=S`, for which the Potency was 1.21 µM (active) in assay [1]; 0.544 µM (active) in assay [6]; 4.32 µM (active) in assay [3]; 0.485 µM (active) in assay [5]; 1.09 µM (active) in assay [7]. For the same compound, the activity change, positive = activation in assay [2] is -71.1%. Moreover, the Potency entry in assay [4] is “inactive”.
Regarding `CCCCCOc1ccccc1/C(=C\SC)n1ccnc1`, in assay [1], the Potency is 21.1 µM (active). Moreover, the activity change, positive = activation in assay [2] was -47.2% [at 42.5 µM]. For the same compound, the Potency result in assay [6], in assay [4], in assay [5] and in assay [7] was “inactive” throughout.
